Consider seven compounds from PubChem BioAssay (NCATS).

Records with an inconclusive call do not appear. Calls of active or inactive are those of the source. Unless noted, the call rests on the fitted dose curve; in most records, active means well fitted inhibition curve with a large enough effect; inconclusive means small, poorly fitted or top-dose-only effect; inactive means no such curve, though single readings can be large or run the other way.

The nature of test [1]: qHTS profiling of the MIPE4 collection as inhibitors of Plasmodium falciparum (DD2) proliferation (AID 743345; call rule not given here). The conditions noted are these: P. falciparum Dd2 in erythrocytes, SYBR Green DNA, 72 h; at 28.5 µM (top of the series) unless noted. A digest of the protocol: (§1)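 Parasite DNA was quantified by SYBR Green I fluorescence (ex 485, em 535 nm) after overnight lysis in saponin/Triton buffer at room temperature. Cultures at 0.3% parasitemia and 2.5% hematocrit were first exposed to compound for 72 h at 37 C; signals were normalised to artemisinin (0.29 uM) and vehicle wells.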
(In general: qHTS replaces the single test concentration by a dilution series.)

A short description of test [2]: qHTS profiling of the MIPE4 collection as inhibitors of Plasmodium falciparum (DD2) proliferation (Rep 2) (AID 743346; call rule not given here). The conditions noted are these: P. falciparum Dd2 in erythrocytes, SYBR Green DNA, 72 h; at 28.5 µM (top of the series) unless noted. Put shortly: as §1
The nature of test [3]: qHTS profiling of the MIPE4 collection as inhibitors of Plasmodium falciparum (HB3) proliferation (AID 743347; call rule not given here;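 further: plate controls were DMSO vehicle wells for no effect and artemisinin wells for full effect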). As to conditions: P. falciparum HB3 in erythrocytes, SYBR Green DNA, 72 h; at 28.5 µM (top of the series) unless noted. A digest of the protocol: as §1
Test [4] in a line: High-throughput drug toxicity screening in the BPDCN cell line Gen2.2 (AID 1224824; call rule not given here;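 further: cells exposed to compounds for 48 h before reading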). As to conditions: Gen2.2 BPDCN cells; at 45.8 µM (top of the series) unless noted. A digest of the protocol:
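Gen2.2, 500 cells/well, phenol red-free RPMI/10% FBS/Pen-Strep; 48 h cpd, 37 °C/5% CO2; CTG lum, 15 min RT. Norm: DMSO = 100%, bortezomib 9.2 uM final = 0%.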

A short description of test [5]: High-throughput drug toxicity screening in the BPDCN cell line Cal-1 (AID 1224825; call rule not given here). The conditions noted are these: Cal-1 BPDCN cell viability, qHTS; at 45.8 µM (top of the series) unless noted. Put shortly: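 CellTiter-Glo luminescence after 48 h compound exposure; percent activity scaled with DMSO as 100% and bortezomib (9.2 uM final) as 0%. Cal-1 cells seeded at 500/well in RPMI, 10% FBS, no phenol red.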

Test [6] can be described thus: qHTS assay for measurement of the activity of small molecule inhibitors on Zika virus induced Caspase-3 activity in human iPSC derived neural progenitor cells (hNPCs) (AID 1224857). Further: % of control where 0% means no effect; nearly all actives have a fitted effect of over 65% in size. A digest of the protocol: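 Values are percent inhibition of virus-induced caspase-3/7 signal, scaled between uninfected cells and ZIKV-infected cells. Infection used 2 FFU/cell for 6 h after 1 h compound exposure.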

Test [7] can be described thus: qHTS assay for measurement of the activity of small molecule inhibitors on Zika virus induced Caspase-3 activity in human astrocytoma cells (AID 1224859).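 Further: plate controls were ZIKV-infected untreated cells for no effect and uninfected cells for full effect.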 Put shortly: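 Compound added 1 h pre-infection; ZIKV 2 FFU/cell on SNB-19 cells, 6 h, 37 C/5% CO2. Caspase-Glo 3/7 luminescence; values as % inhibition of ZIKV-induced caspase activity.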
Test [8] in a line: qHTS Screen of the MIPE 4.0 Collection Against Ewings Sarcoma (RDES) (AID 1259252). Further: nearly all actives have a fitted effect of over 35% in size. Further: potency means the concentration at half of the fitted maximal effect. Put shortly:
(§2)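 Log-phase cells in RPMI with 5% FBS attached for 4 h, then received compounds as a titration for 48 h at 37C, 5% CO2. Viability was read by CellTiter-Glo luminescence and normalized to DMSO and no-cell wells.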

Test [9] is described as follows: qHTS Screen of the MIPE 4.0 Collection Against Ewings Sarcoma (TC71) (AID 1259253). Further: nearly all actives have a fitted effect of over 40% in size. Further: potency means the concentration at half of the fitted maximal effect. Put shortly: as §2
Test [10] can be described thus: qHTS Screen of the MIPE 4.0 Collection Against Ewings Sarcoma (EW8) (AID 1259255). Further: nearly all actives have a fitted effect of over 35% in size. Further: potency means the concentration at half of the fitted maximal effect.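 On viability: 100% = DMSO-treated cells and 0% = medium-only wells without cells.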 Put shortly:
as §2

For `COc1cc2c(cc1O)CCC1C2CC[C@@]2(C)C1CC[C@@H]2O` (stereo not given in full), in test [1], the parasite growth remaining, % of DMSO control (lower = more inhibition) came out at 94.6%. In addition, the parasite growth, % of control (lower = inhibition) in [2] is 67%. In test [3], the growth, % of control is 59.7%. Moreover, the cell viability, % of control (lower = more cytotoxic) in test [4] is 95.2%. Also, in [5], the viability (% of control) was determined as 10.9%. The Potency result in [6] and in test [7] was “inactive” in each case. In addition, the Potency in [8] is 7.43 µM (active); in test [9], 2.64 µM (active); in test [10], 3.32 µM (active).
Turning to `CCOC(=O)C=C[C@H](C[C@@H]1CCNC1=O)NC(=O)[C@@H](CC(=O)[C@@H](NC(=O)c1cc(C)on1)C(C)C)Cc1ccc(F)cc1`, the parasite growth remaining, % of DMSO control (lower = more inhibition) in test [1] was determined as 98.4%. Moreover, the parasite growth, % of control (lower = inhibition) in [2] is 41.1%. In test [3], the growth, % of control came out at 37.6%. Besides, the cell viability, % of control (lower = more cytotoxic) in test [4] turned out to be 74.1%. Further, the viability (% of control) in test [5] was 107%. In addition, the Potency result in test [6], in test [7], in [8], in [9] and in test [10] was “inactive” in each case.
The compound `CC1(C)[C@H](O[C@H]2O[C@H](C(=O)O)[C@@H](O)[C@H](O)[C@H]2O[C@@H]2O[C@H](C(=O)O)[C@@H](O)[C@H](O)[C@H]2O)CC[C@@]2(C)[C@H]1CC[C@]1(C)[C@H]2C(=O)C=C2[C@H]3C[C@@](C)(C(=O)O)CC[C@]3(C)CC[C@]21C` came in with a parasite growth remaining, % of DMSO control (lower = more inhibition) in test [1] of 97.4%. Also, the parasite growth, % of control (lower = inhibition) in [2] was found to be 85.7%. In test [3], this compound returned a growth, % of control of 109%. Moreover, the cell viability, % of control (lower = more cytotoxic) in test [4] worked out at 153%. Further, the viability (% of control) in [5] is 125%. Besides, the Potency entry in test [6], in [7], in [8], in test [9] and in test [10] was “inactive” each time.
In test [1], `NC(=O)Nc1sc(-c2ccc(F)cc2)cc1C(N)=O` yielded a parasite growth remaining, % of DMSO control (lower = more inhibition) of 8.68%. In addition, the parasite growth, % of control (lower = inhibition) in [2] is 9.96%. This compound also showed a growth, % of control in test [3] of 3.76%. Moreover, the cell viability, % of control (lower = more cytotoxic) in test [4] came to 3.62%. In addition, the viability (% of control) in [5] turned out to be 3.13%. The Potency entry in test [6] and in test [7] was “inactive” each time. Moreover, the Potency was 1.05 µM (active) in test [8], 1.66 µM (active) in test [9] and 3.72 µM (active) in test [10].
The compound `N#CC(=C(O)c1ccc(Cl)cc1Cl)c1nc2cc(Cl)ccc2c(=O)[nH]1` yielded a parasite growth remaining, % of DMSO control (lower = more inhibition) in test [1] of 99.7%. For the same compound, the parasite growth, % of control (lower = inhibition) in test [2] amounted to 99%. In [3], this compound showed a growth, % of control of 74%. In addition, the cell viability, % of control (lower = more cytotoxic) in test [4] was 34.3%. Also, in [5], the viability (% of control) is 95.9%. The Potency entry in test [6], in [7], in test [8], in test [9] and in test [10] was “inactive” in each case.
In [1], `O=C(Nc1nnc(-c2ccco2)o1)c1cc(-c2ccccc2)nc2ccccc12` registered a parasite growth remaining, % of DMSO control (lower = more inhibition) of 94.4%. The same compound showed a parasite growth, % of control (lower = inhibition) in test [2] of 42.6%. The compound also came in with a growth, % of control in [3] of 18.7%. The cell viability, % of control (lower = more cytotoxic) in test [4] came out at 42.4%. Also, the viability (% of control) in [5] was 17.3%. Also, the Potency result in [6] and in test [7] was “inactive” throughout. Moreover, the Potency in test [8] is 16.6 µM (active); in test [9] it was 16.6 µM (active); in test [10] it was 23.5 µM (active).
In test [1], `COc1cc(C(=O)NC2CCN(C)CC2)ccc1Nc1ncc2c(n1)N(C1CCCC1)CCC(=O)N2C(C)C` yielded a parasite growth remaining, % of DMSO control (lower = more inhibition) of 7.51%. Besides, the parasite growth, % of control (lower = inhibition) in test [2] stood at 15.5%. This compound displayed a growth, % of control in test [3] of 6.9%. The cell viability, % of control (lower = more cytotoxic) in [4] is 6.24%. Also, in [5], the viability (% of control) came to 2.49%. Besides, the Potency entry in test [6] and in test [7] was “inactive” in each case. Further, the Potency in test [8] is 2.35 µM (active); in [9] it was 2.09 µM (active); in [10], 2.09 µM (active).
